The text below walks through data of PubChem BioAssay (Tox21).

Experiment [1] is described as follows: qHTS assay to identify small molecule antagonists of the estrogen related receptor (ERR) signaling pathway from Tox21 library - cell viability counter screen (AID 1224834). Note: nearly all actives have a fitted effect of over 30% in size. Summed up: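 CellTiter-Fluor fluorescence measured; ERR cells; 17.5 h compound incubation at 37 C; 30 min reagent step.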
Experiment [2] concerns the target Luciferin 4-monooxygenase (Photinus pyralis) (UniProt P08659). As to the kind of experiment: qHTS assay to identify small molecule inhibitors of firefly luciferase (AID 1224835). Note: nearly all actives have a fitted effect of over 25% in size. A digest of the protocol: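 Inhibition of purified Photinus luciferase is measured by luminescence. Substrate levels (D-luciferin, ATP) sit at their KM values. Each compound is tested in a concentration series.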
Background: In qHTS, concentration-response curves come from the screen itself.

Experiment [3] in a line: qHTS assay to identify small molecule agonists of the constitutive androstane receptor (CAR) signaling pathway - cell viability counter screen (AID 1224836). Note: nearly all actives have a fitted effect of over 45% in size. Summed up:
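HepG2 cells stably carrying hCAR and a CYP2B6-2.2kb reporter; 15-concentration compounds plus PK11195 (final 0.75 uM), 23 hr at 37 C/5% CO2. Viability read by CellTiter-Fluor fluorescence.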

Experiment [4] can be described thus: qHTS assay to identify small molecule antagonists of the constitutive androstane receptor (CAR) signaling pathway - cell viability counter screen (AID 1224837). Note: nearly all actives have a fitted effect of over 45% in size. A digest of the protocol: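 Using CellTiter-Fluor, viability is scored in HepG2 cells stably carrying hCAR and a 2.2kb CYP2B6 reporter after 23 hr compound exposure across 15 concentrations, with CITCO present at 50 nM.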

In experiment [5] the target is Nuclear receptor subfamily 1 group I member 3 (Homo sapiens) (UniProt Q14994). As to the kind of experiment: qHTS assay to identify small molecule antagonists of the constitutive androstane receptor (CAR) signaling pathway (AID 1224838).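 Note: HepG2 cells stably expressing hCAR with CYP2B6 luciferase reporter stimulated by CITCO; nearly all actives have a fitted effect of over 40% in size.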 Summed up: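 Reporter luminescence was quantified after 24 h exposure of hCAR/CYP2B6-2.2kb double-stable HepG2 cells to compounds at 15 concentrations in the presence of 50 nM CITCO final.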

The target is the same in experiment [6]. Put plainly: qHTS assay to identify small molecule agonists of the constitutive androstane receptor (CAR) signaling pathway (AID 1224839). Note: nearly all actives have a fitted effect of over 15% in size. Summed up: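 HepG2 cells stably co-transfected with hCAR and a CYP2B6-2.2kb luciferase reporter; compounds at 15 concentrations with 0.75 uM PK11195 present. After 24 hr at 37 C, luciferase read by ONE-Glo luminescence.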

A short description of experiment [7]: qHTS assay to identify small molecule antagonists of the estrogen related receptor signaling pathway with the pleiotropic PPARgamma coactivator (PGC) from Tox21 10K library - cell viability counter screen (AID 1224840; active = well fitted cell-killing curve with a large enough effect in the repeat runs, not every such curve was filed as active; note: nearly all actives have a fitted effect of over 40% in size). A digest of the protocol:
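Here the PGC/ERR cells serve as a cytotoxicity control: they are exposed to compounds for 17.5 hours at 37 C, and live-cell signal is quantified using CellTiter-Fluor fluorescence.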

Experiment [8] can be described thus: qHTS assay to identify small molecule antagonists of the estrogen related receptor signaling pathway with the pleiotropic PPARgamma coactivator (PGC) from Tox21 10K library (AID 1224841; call rule not given here; note: actives are mostly falling curves and most rising ones were filed inactive; nearly all actives have a fitted effect of over 50% in size). Summed up: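 Each well held 2,000 PGC/ERR cells, pre-incubated six hours (37 C, 5% CO2). Test substances in DMSO were added by pin tool and left for 18 h at 37 C before luciferase detection by One-Glo.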

Experiment [9] can be described thus: qHTS assay to identify small molecule agonists of the estrogen related receptor signaling pathway with the pleiotropic PPARgamma coactivator (PGC) from Tox21 10K library (AID 1224842). Note: nearly all actives have a fitted effect of over 15% in size. Summed up: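 Luminescence from One-Glo (30 min, room temperature) measured after PGC/ERR cells had 18 h at 37 C with pinned compound (23 nL in DMSO). Cells had been seeded at 2,000 per well and pre-incubated 6 h.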

Experiment [10] deals with Thyrotropin receptor (Homo sapiens) (UniProt P16473). Put plainly: qHTS assay to identify small molecule agonists of the thyroid stimulating hormone receptor (TSHR) signaling pathway (AID 1224843; calls by dose curve; note: nearly all actives have a fitted effect of over 45% in size). Summed up:
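HEK293 cells stably bearing the thyrotropin receptor were plated at 800 cells/well and challenged with compound (30 min, RT). Accumulated cAMP was quantified via cAMP-d2 competing for cryptate-tagged antibody.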

Experiment [11] is described as follows: qHTS assay to identify small molecule agonists of the hypoxia (HIF-1) signaling pathway - cell viability counter screen (AID 1224844; calls by dose curve; note: nearly all actives have a fitted effect of over 50% in size). A digest of the protocol:
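Multiplexed with the HRE beta-lactamase assay, this viability read used CellTiter-Glo luminescence (30 min, RT) on HRE-bla ME-180 cells treated 17 hrs with compounds in 0.5% dialyzed FBS medium.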

Experiment [12] can be described thus: qHTS assay to identify small molecule agonists of H2AX (AID 1224845; active = well fitted activation curve with a large enough effect in the signal ratio in the repeat runs, not every such curve was filed as active; the % refers to the signal ratio). A digest of the protocol:
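Phospho-H2AX Ser139 measured by HTRF (ex 320 nm; em 665 and 620 nm) after 24 hr antibody incubation. Compounds, 15 concentrations, 0.76% DMSO, were applied to CHO-K1 cells for 3hr at 37C before lysis.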

A short description of experiment [13]: qHTS assay to identify small molecule agonists of the hypoxia (HIF-1) signaling pathway (AID 1224846; active = well fitted activation curve with a large enough effect in the signal ratio in the repeat runs, not every such curve was filed as active; the % refers to the signal ratio). A digest of the protocol:
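Hypoxia-pathway activation was scored as increased beta-lactamase from an HRE-controlled reporter in ME-180 cells; plated at 2,000 cells per well with 0.5% dialyzed FBS, they were exposed 17 hrs to compounds and then given CCF4-AM.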

The nature of experiment [14]: qHTS assay to identify small molecule agonists of H2AX - cell viability counter screen (AID 1224847; calls by dose curve;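 note: wild-type CHO-K1 cells; top concentration of the series differs between compounds; nearly all actives have a fitted effect of over 30% in size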). Summed up: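 CHO-K1 cells plated overnight at 37C, then exposed 3 h at 37C to compounds at 15 concentrations (0.76% DMSO final). Viability by CellTiter-Glo luminescence after 30 min at room temperature.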
Experiment [15] is described as follows: qHTS assay to identify small molecule antagonists of the estrogen related receptor (ERR) signaling pathway from Tox21 library (AID 1224848). Note: nearly all actives have a fitted effect of over 50% in size. Summed up:
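Reading was by luminescence 30 min after ONE-Glo addition. Before that, ERR cells at 2,000 per well had rested 6 h at 37 C/5% CO2 and then received pin-tooled compounds in DMSO for 18 h at 37 C.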

Experiment [16] is described as follows: qHTS assay to identify small molecule agonists of the estrogen related receptor (ERR) signaling pathway from Tox21 library (AID 1224849; calls by dose curve; note: nearly all actives have a fitted effect of over 15% in size). Conditions: ERR reporter cell line, ONE-Glo luciferase, 18 h; at 92.4 µM (top of the series) unless noted. A digest of the protocol: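 Six hours post-seeding at 37 C/5% CO2, ERR cells receive DMSO-solubilised compounds; after 18 h at 37 C, ONE-Glo reagent is applied and luminescence recorded.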

A short description of experiment [17]: qHTS RealTime-Glo MT Cell Viability Assay in HepG2 cells - 24 hour (AID 1224867). Note: nearly all actives have a fitted effect of over 50% in size. A digest of the protocol:
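HepG2 suspension premixed with RealTime-Glo reagents is plated at 600 cells per well and left 5 h at 37 C/5% CO2. Compounds in DMSO then go in, and bioluminescence reflecting viable cell number is recorded over 40 h.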

Experiment [18] in a line: qHTS RealTime-Glo MT Cell Viability Assay in HEK293 cells - 32 hour (AID 1224868). Note: nearly all actives have a fitted effect of over 50% in size. Note: potency is the fitted concentration of half-maximal effect. Summed up:
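Reads taken at 0, 8, 16, 24, 32 and 40 h from the same wells. HEK293 cells (600/well) carried RealTime-Glo reagents from seeding, with compound added after a 5 h settle at 37 C.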

The nature of experiment [19]: A CellTox Green Cytotoxicity Assay to monitor cytotoxicity in HEK293 cells - 0 hour (AID 1224869). Note: nearly all actives have a fitted effect of over 50% in size. Note: potency is the fitted concentration of half-maximal effect. A digest of the protocol:
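Seeding of HEK293 cells together with cytotoxicity dye preceded a 5 h incubation at 37 C/5% CO2. Test compounds in DMSO were then added and fluorescence monitored across 40 h.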

Experiment [20] in a line: qHTS assay to identify small molecule agonists of the estrogen related receptor signaling pathway with the pleiotropic PPARgamma coactivator (PGC) (AID 1224823). A digest of the protocol:
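Cell-based luciferase assay in the NTP-supplied PGC/ERR line, 2,000 cells/well; 18 h compound exposure at 37 C, luminescence after One-Glo.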

Values without a mark were called inactive. Records with an inconclusive call do not appear. The source made the active and inactive calls. Unless noted, calls come from the whole dose curve; as a rule, active = well fitted curve in the direction sought with a large enough effect in the repeat runs; inconclusive = weak or mixed curves; inactive = no such curve, though single readings can be large; an effect the other way counts as inactive or inconclusive.
% is set by controls: 0 for no effect and ±100 for the full control effect.

Nuclear receptor subfamily 1 group I member 3 (Homo sapiens), sequence (Q14994 whole entry, looked up): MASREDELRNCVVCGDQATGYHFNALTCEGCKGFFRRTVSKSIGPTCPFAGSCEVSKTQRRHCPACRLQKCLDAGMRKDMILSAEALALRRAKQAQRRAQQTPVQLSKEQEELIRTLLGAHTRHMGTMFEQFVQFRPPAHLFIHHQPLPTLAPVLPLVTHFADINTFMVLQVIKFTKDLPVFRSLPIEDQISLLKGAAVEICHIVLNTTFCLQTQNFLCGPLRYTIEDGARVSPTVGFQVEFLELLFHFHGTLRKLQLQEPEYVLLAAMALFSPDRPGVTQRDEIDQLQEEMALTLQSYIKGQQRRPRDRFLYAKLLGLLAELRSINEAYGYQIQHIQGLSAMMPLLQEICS
Luciferin 4-monooxygenase (Photinus pyralis), sequence (P08659 whole entry, looked up): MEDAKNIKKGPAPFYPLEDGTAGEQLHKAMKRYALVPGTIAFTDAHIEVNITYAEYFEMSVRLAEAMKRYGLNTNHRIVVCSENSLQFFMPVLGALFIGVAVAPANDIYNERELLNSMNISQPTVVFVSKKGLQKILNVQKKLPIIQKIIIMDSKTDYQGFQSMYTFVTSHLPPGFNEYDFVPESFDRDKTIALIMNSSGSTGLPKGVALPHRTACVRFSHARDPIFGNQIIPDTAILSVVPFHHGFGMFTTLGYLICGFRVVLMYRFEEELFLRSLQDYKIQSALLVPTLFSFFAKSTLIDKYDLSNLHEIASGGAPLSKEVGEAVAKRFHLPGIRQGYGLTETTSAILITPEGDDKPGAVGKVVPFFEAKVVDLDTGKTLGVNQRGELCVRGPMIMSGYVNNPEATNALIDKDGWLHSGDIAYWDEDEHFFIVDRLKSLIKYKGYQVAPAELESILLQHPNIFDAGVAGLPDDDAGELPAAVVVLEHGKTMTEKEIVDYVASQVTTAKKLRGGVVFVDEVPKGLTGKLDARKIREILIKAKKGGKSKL
Thyrotropin receptor (Homo sapiens), sequence (P16473 whole entry, looked up): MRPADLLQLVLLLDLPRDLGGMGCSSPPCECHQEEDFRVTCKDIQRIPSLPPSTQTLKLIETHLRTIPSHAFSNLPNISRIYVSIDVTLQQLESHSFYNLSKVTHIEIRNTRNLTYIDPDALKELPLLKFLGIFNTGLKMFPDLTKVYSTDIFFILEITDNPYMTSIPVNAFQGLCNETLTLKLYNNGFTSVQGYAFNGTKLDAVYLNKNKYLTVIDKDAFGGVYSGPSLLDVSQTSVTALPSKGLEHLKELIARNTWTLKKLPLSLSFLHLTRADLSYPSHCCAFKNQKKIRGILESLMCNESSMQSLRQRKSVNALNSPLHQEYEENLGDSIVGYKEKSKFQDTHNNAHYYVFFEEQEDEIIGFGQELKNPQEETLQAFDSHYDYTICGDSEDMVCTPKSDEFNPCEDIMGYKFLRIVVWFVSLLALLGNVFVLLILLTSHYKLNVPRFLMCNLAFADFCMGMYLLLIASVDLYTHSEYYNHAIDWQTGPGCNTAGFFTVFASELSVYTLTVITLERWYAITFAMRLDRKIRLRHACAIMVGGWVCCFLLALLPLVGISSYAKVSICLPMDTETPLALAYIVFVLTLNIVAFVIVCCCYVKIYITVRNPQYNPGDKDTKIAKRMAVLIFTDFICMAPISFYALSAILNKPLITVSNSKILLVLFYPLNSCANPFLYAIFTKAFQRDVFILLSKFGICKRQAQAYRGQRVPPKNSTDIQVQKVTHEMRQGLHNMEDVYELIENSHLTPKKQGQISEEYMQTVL

Regarding `FC1(F)C(F)(F)C(F)(F)C2(F)C(F)(F)C(F)(F)C(F)(F)C(F)(F)C2(F)C1(F)F` (configuration not stated), the Potency entry in experiment [1], in experiment [2], in experiment [3], in experiment [4], in experiment [5] and in [6] was “inactive” throughout. Also, the Potency result in experiment [7], in [8], in experiment [10], in experiment [11], in [14] and in [15] was “inactive” throughout. Further, the Potency entry in experiment [17], in experiment [18] and in [19] was “inactive” throughout. Besides, the compound was called inactive in experiment [9], in [12] and in experiment [13]. For the same compound, in experiment [16], the activity change, positive = activation is 2.28% [at 42.5 µM].
As for `NC(=O)Nc1ccccc1`, the Potency result in experiment [1], in experiment [2], in experiment [3], in experiment [4], in [5] and in [6] was “inactive” throughout. The Potency result in experiment [7], in experiment [8], in experiment [10], in experiment [11], in experiment [14] and in [15] was “inactive” each time. Moreover, the Potency result in [17], in experiment [18] and in [19] was “inactive” each time. Besides, the outcome in [9], in experiment [12] and in experiment [13] was inactive. In addition, the activity change, positive = activation in experiment [16] is 8.88%.
Consider `Cc1cccc(C)c1NC(=O)C(C)N` (configuration not stated), for which the outcome in [20], in [9] and in [12] was inactive. For the same compound, the Potency result in experiment [1], in [2], in [3], in experiment [4], in experiment [5] and in experiment [6] was “inactive” in each case. Besides, the Potency result in experiment [7], in experiment [8], in [10], in experiment [11], in experiment [14] and in experiment [15] was “inactive” in each case. Moreover, the Potency entry in experiment [17] and in [18] was “inactive” in each case. Also, in experiment [16], the activity change, positive = activation was 3.88% [at 42.5 µM]. In addition, the Potency in [19] is 21.3 µM (active).
As for `OCCCC1CCCCC1`, the Potency entry in [1], in experiment [2], in [3], in experiment [4], in experiment [5] and in [6] was “inactive” throughout. Also, the Potency result in experiment [7], in experiment [8], in experiment [10], in experiment [11], in experiment [14] and in experiment [15] was “inactive” each time. For the same compound, the Potency entry in experiment [17], in experiment [18] and in experiment [19] was “inactive” each time. The outcome in experiment [9], in [12] and in [13] was inactive. Also, the activity change, positive = activation in [16] is -0.619%.
In the case of `O=C(CCCN1CCC(O)(c2cccc(C(F)(F)F)c2)CC1)c1ccc(F)cc1`, the compound was called inactive in experiment [20], in experiment [9] and in experiment [12]. The Potency entry in experiment [1], in experiment [2], in [3], in experiment [4], in [5] and in experiment [6] was “inactive” in each case. Moreover, the Potency entry in [7], in experiment [10], in [11], in experiment [14], in [15] and in experiment [17] was “inactive” throughout. The Potency entry in experiment [19] was “inactive”. The activity change, positive = activation in experiment [16] is -10.2% [at 42.5 µM]. The Potency in experiment [18] was 19 µM (active).
Regarding `NC(=O)c1ccc([N+](=O)[O-])cc1`, the Potency entry in experiment [1], in experiment [2], in [3], in [4], in experiment [5] and in experiment [6] was “inactive” in each case. Besides, the Potency result in [7], in experiment [8], in [10], in [11], in experiment [14] and in experiment [15] was “inactive” in each case. For the same compound, the Potency entry in [17], in experiment [18] and in experiment [19] was “inactive” throughout. In addition, the outcome in [9], in experiment [12] and in experiment [13] was inactive. The activity change, positive = activation in [16] is -5.69%.
With `CCOC(=O)C(=O)OCC`, the Potency result in experiment [1], in experiment [2], in [3], in [4], in experiment [5] and in [6] was “inactive” in each case. The Potency entry in experiment [7], in experiment [8], in experiment [10], in experiment [11], in [14] and in experiment [15] was “inactive” throughout. In addition, the Potency result in experiment [17], in experiment [18] and in [19] was “inactive” each time. Besides, the result in experiment [9], in [12] and in [13] was inactive. Also, in experiment [16], the activity change, positive = activation was 4.42%.
